# From PubChem BioAssay
# DAX1 inh-1: inhibitors of DAX1 repression of SF-1 activated StAR promoter. HEK293T StAR-luciferase reporter, SF-1/DAX-1 repression relief. inhibition, % at 6.8 µM. 370,000 compounds, 1.1% hits. AID 652010;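 active means inhibition above the mean over all tested compounds plus 3 SD, cut at about 3.6% in these data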;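 further: higher inhibition means more luminescence from relief of DAX-1 repression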
# hcDAF12 agonist: H. contortus DAF-12 activation, primary screen; AID 652067; 370,000 compounds, 1.4% hits; HEK293 hcDAF-12 lit1-tk-luc reporter, luminescence; 0% DMSO, 100% Δ7-dafachronic acid; activation, % at 6.8 µM;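 active means activation above the mean of all tested compounds plus 3 SD, cut at about 5.5% in these data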
# AHR activator: activates the human aryl hydrocarbon receptor; 320,000 compounds, 2.5% hits; P35869; activation, % at 5 µM; AHR-responsive luciferase reporter cells, luminescence; AID 2796; in the data active means activation above about 47%
# DAX1 inh-2: NR0B1 (DAX1) inhibition; inhibition, % at 6.75 µM; 340,000 compounds, 0.99% hits; P51843; HEK293 Gal4-DAX1 luciferase reporter, luminescence;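 active means inhibition above the mean over all tested compounds plus 3 SD, cut at about 4.2% in these data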;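 further: inhibition shows as a rise in luminescence from relieved DAX1 repression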
# ssDAF12 agonist: S. stercoralis DAF-12 activation, primary screen | HEK293 ssDAF-12/GRIP1 lit1-tk-luc reporter, luminescence; % of 3 µM dafachronic acid response | activation, % at 6.8 µM | 370,000 compounds, 1% hits | AID 652126;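 active means activation above the mean over all tested compounds plus 3 SD, cut at about 0.9% in these data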
# hgDAF12 agonist: activates the H. glycines DAF-12 receptor ligand-binding domain; AID 687014; activation, % at 6.8 µM; 370,000 compounds, 1.8% hits; HEK293 GAL4-hgDAF12 UAS-luciferase reporter, agonist luminescence; normalized to butyrate control;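 active means activation above a cutoff set at the mean of all screened compounds plus 3 SD, cut at about 10% in these data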
# DAX1 inh confirm: confirmation of human DAX1 (NR0B1) inhibitors. shares compounds with DAX1 inh-1. HEK293T StAR-promoter luciferase reporter, SF-1/DAX-1 repression. inhibition, % at 6.8 µM. 2,400 compounds, 87% hits. AID 652134;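 active means inhibition above the average of every tested compound plus 3 SD, cut at about 3.8% in these data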;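 further: active compounds raise luminescence by relieving repression of the StAR reporter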
# SF1 AF2mut Luc: nonselective inhibitor or artifact in SF-1 mutant DAX1 counter-screen. shares compounds with DAX1 inh-1. HEK293 StAR-luciferase, SF-1 AF2 mutant, luminescence. inhibition, % at 6.8 µM. 2,400 compounds, 78% hits;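 active means inhibition above the mean of all tested compounds plus 3 SD, cut at about 3% in these data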
# LXR ag: activates human LXR-beta, counter-screen for hcDAF-12 agonists; shares compounds with hcDAF12 agonist; HEK293 Gal4-LXR tk-luc reporter, luminescence, 24 h; normalized: DMSO 0%, positive control 100%; activation, % at 6.8 µM; 3,400 tested, under 10 active;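 active means mean percent activation of the reporter above a cutoff set as the average over tested compounds plus their standard deviation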
# Target sequence (P55055 whole entry, looked up, the tested form may be a part): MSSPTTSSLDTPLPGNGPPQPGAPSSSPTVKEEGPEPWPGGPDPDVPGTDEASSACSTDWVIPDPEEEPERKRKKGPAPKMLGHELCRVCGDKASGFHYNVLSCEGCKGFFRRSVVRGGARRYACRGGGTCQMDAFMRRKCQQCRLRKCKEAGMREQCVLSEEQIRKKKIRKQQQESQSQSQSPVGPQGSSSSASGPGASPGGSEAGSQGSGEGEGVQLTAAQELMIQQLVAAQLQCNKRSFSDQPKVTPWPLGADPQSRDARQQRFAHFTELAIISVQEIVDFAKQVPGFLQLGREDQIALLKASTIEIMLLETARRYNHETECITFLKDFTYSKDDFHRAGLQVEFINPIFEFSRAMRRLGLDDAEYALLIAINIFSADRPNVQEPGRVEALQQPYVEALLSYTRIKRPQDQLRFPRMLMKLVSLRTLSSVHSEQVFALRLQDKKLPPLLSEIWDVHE
# hcDAF12 conf: confirmation of H. contortus DAF-12 agonists | shares compounds with hcDAF12 agonist | HEK293 hcDAF-12 lit1-tk-luc reporter, luminescence; % of Δ7-dafachronic acid response | activation, % at 6.8 µM | 3,400 compounds, 61% hits | AID 743032;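 active means mean activation across triplicate tests above the threshold derived from the earlier primary screen, cut at about 5.5% in these data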
# A number is an active result; - = inactive; . = no result given. An excerpt weighted towards active compounds, which were near 5.7% of everything screened.
SMILES,DAX1 inh-1,hcDAF12 agonist,AHR activator,DAX1 inh-2,ssDAF12 agonist,hgDAF12 agonist,DAX1 inh confirm,SF1 AF2mut Luc,LXR ag,hcDAF12 conf
CC(C)(C)c1ccc(OCCC(=O)Nc2cccc(S(=O)(=O)NC3=NCCCCC3)c2)cc1,-,-,.,-,-,-,.,.,.,.
Cc1ccc2cc(CN(CC(C)C)S(=O)(=O)c3cccc4nonc34)c(=O)[nH]c2c1,-,-,-,-,-,-,.,.,.,.
Cc1nc2cnccc2n1C,-,-,-,-,-,-,.,.,.,.
CN(c1ccc(O)cc1)c1nc(-c2ccccc2)cs1,5.0,8.8,-,-,-,20,12,6.0,-,6.2
O=C(N/N=C/c1ccc2ncccc2c1)c1cc(-c2cccs2)nc2ccccc12,-,-,-,-,-,-,.,.,.,.
CCOC(=O)c1c(C)oc2c1c(CN1CCN(CCO)CC1)c(O)c1ccccc12,4.8,7.1,.,-,1.1,-,4.2,3.7,-,6.8
COc1cccc(NC(=O)c2c(C)nn(-c3ccccc3)c2Cl)c1,-,-,.,-,-,-,.,.,.,.
O=S(=O)(Nc1cccc(-c2ccc(N3CCCCCC3)nn2)c1)c1cccc(F)c1,4.6,-,-,-,-,-,6.9,4.4,.,.
Oc1cccc(/C=N/NC(=S)Nc2cccnc2)c1O,-,-,-,-,-,-,.,.,.,.
CCOC(=O)C1CN(C(=O)OCC)CC1=NNC(N)=O (stereo not drawn),-,-,.,-,-,-,.,.,.,.
COCc1cc(N2CCNC[C@H]2C)ccc1N1CCN(Cc2ccccc2)[C@H](C)C1,-,-,.,.,-,-,.,.,.,.
COc1ccc(-n2nc3cc(C)c(N)c(Br)c3n2)cc1,5.2,20,49,-,3.2,14,10,4.8,-,17
COc1ccc2oc(C(=O)NCCc3ccccc3)c(C)c2c1,5.2,-,-,-,-,-,7.1,-,.,.
CC(=O)O[C@H]1[C@H](OC(C)=O)C[C@]2(OC(C)=O)C[C@H]1OC2=O,.,-,.,.,-,-,.,.,.,.
CC(=Nc1ccc(C)cc1)c1sc2ccccc2c1O,5.3,11,-,-,2.2,15,13,4.3,-,13
O=C1NN(c2ccccc2)C(=O)/C1=C/c1coc2ccccc2c1=O,4.8,17,-,-,1.7,13,-,-,-,-
O=C(/C=C/c1cccs1)N1CCc2ccccc21,7.3,20,54,-,3.6,28,19,8.4,-,21
O=c1cc(-c2ccccc2)c2cc(Cl)ccc2[nH]1,-,-,-,-,-,-,.,.,.,.
Cc1cc(NC(=O)CN2CC(C)OC(C)C2)n(-c2nc3ccccc3s2)n1 (stereo not drawn),.,.,-,-,.,.,.,.,.,.
Cc1c(/C=N/NC(=O)c2cccnc2)c2ccccc2n1Cc1ccccc1,-,-,-,.,-,-,.,.,.,.
O=C(COc1ccc(Cl)cc1Cl)Nc1ccc(Cl)cn1,6.2,8.8,-,-,-,11,8.3,3.5,-,8.1
Nc1nn2cc(-c3ccccc3)nc2c2ccccc12,11,19,-,-,6.0,21,19,10,-,21
Cn1cnc2cc(NC(=O)c3ccc(Cl)cc3)ccc21,6.6,-,-,-,-,12,14,6.4,.,.
NS(=O)(=O)c1ccc(CNC(=O)c2cc(=O)c3cc(Cl)ccc3o2)cc1,-,-,-,-,-,-,.,.,.,.
Nc1nn(-c2cccc(F)n2)cc1-c1ccc(Cl)cc1,5.9,11,.,-,1.4,18,13,5.3,-,9.8
SMILES,DAX1 inh-1,hcDAF12 agonist,AHR activator,DAX1 inh-2,ssDAF12 agonist,hgDAF12 agonist,DAX1 inh confirm,SF1 AF2mut Luc,LXR ag,hcDAF12 conf
C/C(=N\Nc1ccccc1Cl)c1ccc(-n2ccnc2)cc1,-,-,-,-,-,-,.,.,.,.
C=CCN(C(=O)c1oc2c(Cl)cc(C)cc2c1C)C1CCS(=O)(=O)C1 (stereo not drawn),5.2,-,-,-,-,-,6.1,4.0,.,.
Cc1ccc2nc(-c3sc4nc(C)ccc4c3N)[nH]c2c1,5.8,14,-,-,3.2,15,19,13,-,28
CCOC(=O)C1=C(C)OC(N)=C(C#N)C1c1ccsc1 (stereo not drawn),.,.,-,-,.,.,.,.,.,.
CC1(C)CC(=O)C(N=Nc2cc(Cl)c(Cl)c(Cl)c2)=C(O)C1,-,-,-,-,-,-,.,.,.,.
CSc1nsc(SCC(=O)Nc2ccc(NC(C)=O)cc2)n1,-,-,-,-,-,-,.,.,.,.
O=[N+]([O-])c1cccc(COc2ccccc2CO)c1,-,-,.,.,-,-,.,.,.,.
COc1ccccc1NC(=O)CSc1nnc(-c2ccncc2)o1,-,-,-,-,-,-,.,.,.,.
CN(C)CCN(C(=O)c1cccs1)c1nc2cc3c(cc2s1)OCCO3,5.1,7.0,-,-,1.4,-,4.7,5.0,-,-
CN(C(=O)c1ccncc1)C1CCCCC1,-,-,-,-,-,-,.,.,.,.
COc1ccc(-c2nc3ccccc3s2)cc1,6.1,12,.,-,-,13,14,3.6,-,13
O=S(=O)(Nc1cccc(-c2ccc(N3CCCCCC3)nn2)c1)c1ccc(F)cc1,5.7,-,-,-,-,-,-,-,.,.
C/C(=N\NC(=O)c1cccs1)c1c(O)cc(C)oc1=O,6.9,6.6,-,4.7,1.1,12,-,-,-,-
O[C@@H](Cc1ccccc1)[C@@H](/C=C/c1ccccc1)NCCc1ccccc1,-,-,.,.,-,-,.,.,.,.
CCOC(=O)c1c(C)[nH]c(C(=O)COC(=O)C2CC2)c1C,5.2,-,.,-,-,-,-,-,.,.
CCc1cc(-c2ccc3c(c2)COc2c4ccccc4nn2-3)on1,4.5,7.0,-,-,-,-,11,5.1,-,9.3
O=C(NC(=O)c1ccccc1)Nc1ccc(Cl)cn1,7.9,-,-,-,-,-,14.2,7.3,.,.
COc1ccc(CC(=S)NCCc2ccccc2)cc1,-,-,-,-,-,-,.,.,.,.
CC(C)(C)c1ccc(C(=O)Nc2nnc(SCC(=O)NCC3CCCO3)s2)cc1 (stereo not drawn),11,-,-,-,-,-,8.9,6.1,.,.
